Measured values from PMC4336329 (PLoS ONE, 2015).
Among all 310,000 compounds or so, about 2,200 (0.71%) showed an effect of 50% or more. The effect is printed as a negative number. For the sample, strong results were picked, then their nearest neighbours and some compounds at random.

biological target: human ether-à-go-go-related gene (hERG) potassium channel (human, UniProt Q12809); test: primary screen, population patch clamp on CHO cells stably expressing hERG; higher = less effect of the substance
Sequence (Q12809 whole entry, looked up): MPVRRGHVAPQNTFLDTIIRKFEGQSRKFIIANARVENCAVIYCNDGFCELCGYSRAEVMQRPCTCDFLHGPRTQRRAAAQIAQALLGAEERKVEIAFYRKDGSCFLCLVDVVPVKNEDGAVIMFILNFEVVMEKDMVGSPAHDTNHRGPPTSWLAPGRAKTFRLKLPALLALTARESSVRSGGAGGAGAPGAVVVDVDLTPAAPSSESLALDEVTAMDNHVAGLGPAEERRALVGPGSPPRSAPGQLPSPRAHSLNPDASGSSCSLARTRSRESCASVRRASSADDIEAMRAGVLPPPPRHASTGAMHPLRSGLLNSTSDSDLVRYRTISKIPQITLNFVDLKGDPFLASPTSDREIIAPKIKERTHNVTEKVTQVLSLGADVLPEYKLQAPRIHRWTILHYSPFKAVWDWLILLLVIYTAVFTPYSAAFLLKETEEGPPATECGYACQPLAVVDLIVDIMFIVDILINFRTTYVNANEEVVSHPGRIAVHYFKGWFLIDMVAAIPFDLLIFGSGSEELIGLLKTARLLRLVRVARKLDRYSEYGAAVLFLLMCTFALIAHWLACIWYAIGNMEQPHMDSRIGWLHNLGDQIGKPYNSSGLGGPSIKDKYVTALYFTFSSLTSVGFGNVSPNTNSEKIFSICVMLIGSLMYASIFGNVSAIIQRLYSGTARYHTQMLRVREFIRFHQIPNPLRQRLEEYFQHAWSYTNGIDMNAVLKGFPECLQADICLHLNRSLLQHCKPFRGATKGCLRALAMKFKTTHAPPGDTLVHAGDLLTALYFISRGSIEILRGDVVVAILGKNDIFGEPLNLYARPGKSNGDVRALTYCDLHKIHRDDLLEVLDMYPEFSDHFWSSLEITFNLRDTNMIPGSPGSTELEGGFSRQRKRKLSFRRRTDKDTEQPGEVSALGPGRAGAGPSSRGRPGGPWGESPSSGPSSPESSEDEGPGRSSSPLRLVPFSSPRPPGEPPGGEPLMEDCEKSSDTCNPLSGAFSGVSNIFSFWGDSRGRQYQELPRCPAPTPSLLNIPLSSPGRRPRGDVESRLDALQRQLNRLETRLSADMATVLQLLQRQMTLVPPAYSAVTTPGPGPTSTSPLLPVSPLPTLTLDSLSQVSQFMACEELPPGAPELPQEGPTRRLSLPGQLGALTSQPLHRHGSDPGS

| SMILES | hERG current change (%, negative = inhibition) at 1uM [%] |
| --- | --- |
| C[n+]1c2n(c3ccccc31)N=C(c1ccc(-c3ccccc3)cc1)CS2.[Br-] | -39 |
| CC(C)(C)C(=O)Cn1c(NCCCl)nc2ccccc21.Cl | 13.8 |
| COc1ccc(C(=O)NC2CC2)cc1OC1CCN(C(C)CSC)CC1 (centres unmarked) | -54.2 |
| CCOc1ccc(C(=O)NCC(C)NC(=O)c2ccc(OCC)cc2)cc1 (centres unmarked) | 22.5 |
| CCOC(=O)C1CCN(C(=O)N(CC)CC)CC1 | 3.77 |
| CC1CCC(C(C)C)C(OC(=O)Cn2c(-c3ccc(F)cc3)[n+](C)c3ccccc32)C1.[Cl-] (centres unmarked) | -53.9 |
| COc1cc(S(=O)(=O)N2CCOCC2)ccc1NC(=O)c1cc2c(s1)CCC2 | 3.78 |
| COc1cccc2c1OCC(CN1CCN(Cc3ccccc3F)C(CCO)C1)=C2 (centres unmarked) | 12 |
| CCOC(=O)c1c(NC(=O)Nc2ccc(C)cc2)sc2c1CCN(C)C2 | 9.62 |
| Cc1cc(=O)[nH]c2ccc(S(=O)(=O)NC3CCCCC3)cc12 | 7.42 |
| O=c1c2c3c(sc2n(CCN2CCCCC2)c(=O)n1Cc1ccco1)CCCCC3 | 3.26 |
| Cc1cc(/C=N/NC(N)=S)c(C)n1-c1ccc(Cl)cc1 | 1.13 |
| Cc1cccnc1NC(=O)Nc1cccc2ccccc12 | 0.589 |
| COc1ccc(Cl)cc1N/C(N)=N/c1nc(C)cc(C)n1 | -79.1 |
| Cc1ccc(C)c(S(=O)(=O)N2CCCOC2CNC(=O)C(=O)NC2CC2)c1 (centres unmarked) | 19.9 |
| CN(C)C/C=C(\c1ccc(Br)cc1)c1cccnc1.Cl.O | -35.3 |
| O=C(CN(Cc1ccccc1)S(=O)(=O)c1ccc(F)cc1)NCc1ccncc1 | -9.19 |
| CCOc1ccc(C(=O)C[n+]2ccc(C(=O)NCc3ccccc3)cc2)cc1.[Br-] | 4.11 |
| COc1ccc(COc2ccc(S(=O)(=O)N3CCCC3)cc2C(N)=O)cc1F | 17.7 |
| O=C(NC1CC1)c1ccc2snnc2c1 | 6.14 |
| CCOC(=O)c1cnc2ccccc2c1NCCO | -15.2 |
| COc1ccccc1OCC(=O)N1CCCC(N2CCN(c3ccc(F)cc3)CC2)C1 (centres unmarked) | 4.57 |

| SMILES | hERG current change (%, negative = inhibition) at 1uM [%] |
| --- | --- |
| CC(C)NC(=O)C1CCN(C2CCN(C(=O)c3cc4c(s3)CCCCC4)CC2)CC1 | 6.33 |
| COc1cc(S(=O)(=O)n2cnc(C)c2)ccc1Cl | 6.58 |
| COc1ccc(NC(=O)N2CCN(c3ccc([N+](=O)[O-])cc3)CC2)cc1 | -14.2 |
| Cc1cc(C)cc(NC(=O)CCN2CCOCC2)c1 | 7.44 |
| Cc1cccc(Cn2c(SCCN3CCCCC3)nc3c2c(=O)[nH]c(=O)n3C)c1 | -80.7 |
| COc1ccc(C2CCCN2C(=S)Nc2cccc(Cl)c2C)cc1OC (centres unmarked) | 2.08 |
| c1cc2c(cc1C1CCCCC1)c1c3n2CCN=C3CCC1 | 11.4 |
| Cc1ccc(OCCN(C)C(=O)c2cc(COc3ccc(F)cc3F)on2)cc1 | -0.323 |
| O=C(CN1CCN(C(=O)c2ccco2)CC1)Nc1cc(Cl)ccc1Cl | -8.91 |
| O=C(CN1C(=O)CCSc2ccccc21)Nc1ccc2c(c1)OCO2 | -4.53 |
| COc1ccc(C(=O)C2CCCN(Cc3cn[nH]c3-c3ccc(F)cc3)C2)cc1OC (centres unmarked) | -25.9 |
| COc1ccc(OC)c2c1nc1n2CCS1 | 4.74 |
| O=[N+]([O-])c1ccc(OCCCCN2CCCCC2)cc1 | -59.4 |
| Cc1ccc(S(=O)(=O)NCCC(=O)OCC(=O)N(Cc2ccccc2)C(C)(C)C)cc1C | -0.298 |
| Cc1[nH]c2ccccc2c1/C=C/c1nc2ccccc2c(=O)n1-c1cccc([N+](=O)[O-])c1 | 8.08 |
| CC1CCc2c(sc3nc(CN4CCN(S(=O)(=O)c5ccccc5[N+](=O)[O-])CC4)[nH]c(=O)c23)C1 (centres unmarked) | -0.366 |
| Cc1cc2nc(-c3ccc(=O)[nH]c3)n(C)c2cc1C | 11 |
| Cc1oc(CN2CCOCC2)cc1C(=O)O | 7.66 |
| Cn1c(CCN2CCN(c3ccccn3)CC2)nc2cc(NC(=O)COc3ccc([N+](=O)[O-])cc3)ccc21 | 9.63 |
| COc1ccccc1OCC(=O)N1CCC2(CC1)CC(=O)c1ccccc1O2 | -4.96 |
| CCCCN(CC)CCCNC(=O)c1cn(CC)c2ccc(S(=O)(=O)N3CCc4ccccc4C3)cc2c1=O | -71.9 |
| Cc1cc(C)c(S(=O)(=O)N2CCCCC2CCNC(=O)C(=O)NCCN2CCOCC2)c(C)c1 (centres unmarked) | 6.75 |

| SMILES | hERG current change (%, negative = inhibition) at 1uM [%] |
| --- | --- |
| CCN(CC)C(=O)CN1C(=O)COCC1=O | 5.42 |
| COc1cc(/C=C2/SC(=S)N(CC(=O)O)C2=O)ccc1OC(=O)c1ccco1 | 7.62 |
| COc1cccc(/C=C/C(=O)OCC(=O)Nc2cc(C(F)(F)F)ccc2Cl)c1 | 8.68 |
| CCCCCCCn1c2c(c(=N)c3ccccc31)CCC2.I | -89.6 |
| Cc1nc2ccccc2c(=O)n1-c1ccc([N+](=O)[O-])cc1 | 11.2 |
| O=C(Nc1cc(C(F)(F)F)ccc1Cl)C(NCc1ccccc1)c1ccccc1 (centres unmarked) | 15.6 |
| Cc1csc2ncnc(NC3CCN(Cc4ccccc4)CC3)c12 | -35.4 |
| CCOC(=O)C1(C)NC(c2ccccc2F)C2C(=O)N(c3cccc(C(C)=O)c3)C(=O)C21 (centres unmarked) | 15.4 |
| OCCC1CN(Cc2ccc(F)cc2)CCN1CCCc1ccccc1 (centres unmarked) | -55 |
| CN(C)C(CNC(C(=O)Nc1ccc([N+](=O)[O-])cc1Br)c1ccccc1)c1ccccc1 (centres unmarked) | 11.9 |
| Cc1ccc(Nc2c3c(nc4ccccc24)CCC3)cc1.Cl | -57.7 |
| CCOC(=O)C1(CCOc2ccccc2)CCN(Cc2cccn2-c2ncccn2)CC1 | -81.6 |
| O=C(O)c1ccccc1-c1ccccc1C(=O)NCc1ccco1 | 13 |
| Cc1ccc(Nc2nc(N)c([N+](=O)[O-])c(NCc3ccccc3)n2)cc1 | 8.5 |
| Cc1onc(-c2c(Cl)cccc2Cl)c1C(=O)O/N=C(\C#N)c1ccccc1 | 7.14 |
| CN1CCN(CCc2nc3cc(NC(=O)COc4ccccc4)ccc3n2C)CC1 | -13.2 |
| CC(C)Oc1cccc(C(=O)C2CCCN(Cc3cccn3-c3cccnc3)C2)c1 (centres unmarked) | 12.4 |
| O=C(CCN1C(=O)/C(=C/c2ccc(F)cc2)SC1=S)NNC(=O)c1cccnc1 | 1.06 |
| O=C(NCCc1ccccc1)C1CC(=O)N(c2ccc3c(c2)OCCO3)C1 (centres unmarked) | 7.34 |
| Cc1ccc(-n2c(-c3ccc(Br)cc3)c[n+]3c2CCc2ccc4cccnc4c2-3)cc1.[Br-] | -86.6 |
| O=C1CCCN1CCCNS(=O)(=O)c1ccc(F)c(F)c1 | 13.5 |
| COc1ccc(C(Nc2cc(C)ccn2)c2ccc3ccc(C)nc3c2O)cc1 (centres unmarked) | 4.46 |

| SMILES | hERG current change (%, negative = inhibition) at 1uM [%] |
| --- | --- |
| O=C(Nc1cnn(Cc2ccc(Cl)cc2)c1)C1CCCC1 | -7.77 |
| CC(Oc1ccc(Cl)cc1Cl)c1ccnc(N)n1 (centres unmarked) | 16.2 |
| O=C(NC(=S)NCc1ccccc1)c1ccc2c(c1)OCO2 | 2.26 |
| Cl.OCCCN1CCN(CCCOc2ccccc2-c2ccccc2)CC1 | -57.7 |
| COC(=O)/C(=C1/Oc2cc(C)oc(=O)c2S1)C(F)(F)F | 13.6 |
| Br.CCCCn1c(=N)n(CCOc2ccc(C)cc2)c2ccccc21 | -59.6 |
| CCOc1ccccc1-n1c(SCC(=O)NC(C)CC)nnc1-c1ccoc1C (centres unmarked) | -2.44 |
| COc1ccc2[nH]c3c(NCCCOC(C)C)ncnc3c2c1 | 22.8 |
| Cc1cccc(NC(=O)Cn2c(=O)n(Cc3ccco3)c(=N)c3c4c(sc32)COC(C)(C)C4)c1 | 3 |
| Cc1ccc(-c2c[n+]3c(n2-c2ccccc2)CCC3)cc1.[Br-] | 1.57 |
| Br.CCCCCN1C2=NCCN2c2ccccc21 | -58.9 |
| CCS(=O)(=O)Nc1ccc(C2=NN(C(=O)c3ccco3)C(c3cccc(F)c3)C2)cc1 (centres unmarked) | 0.693 |
| Cc1ccc(C(=O)N/C(=C\c2ccc(-c3cc(Cl)ccc3Cl)o2)C(=O)NCc2cccnc2)cc1 | 5.35 |
| CCc1ccc(C(=O)OCC(=O)Nc2cccc(S(=O)(=O)NC3=NCCCCC3)c2)cc1 | 7.29 |
| Cc1ccc(-c2nc3ccccc3[nH]2)cc1NC(=S)NC(=O)c1ccccc1Br | 8.3 |
| COc1ccccc1N1CCN(Cc2ccc(Br)cc2)CC1.O=C(O)C(=O)O | -6.63 |
| O=C(CN1C(=O)/C(=C2\SC(=S)N(CCS(=O)(=O)O)C2=O)c2ccccc21)Nc1cccc(Br)c1 | -52.8 |
| NC(=O)Nc1ccccc1C(=O)NCCc1ccccc1 | 9.22 |
| S=C1NC(c2ccccc2)N2C(=S)NC(c3ccccc3)N12 (centres unmarked) | 3.38 |
| COc1cccc(-c2nc3n(n2)C(c2cccs2)C(C(=O)Nc2cccnc2)=C(C)N3)c1 (centres unmarked) | -51.2 |
